# Data taken from the supplement of paper PMC8975748.
# Counter-ions that a name gives are not always drawn.
# Test system: Saccharomyces cerevisiae BY4741 SeMeCo community
# Assay: z-score of subpopulation abundance vs DMSO median, subpopulation auxotrophic for HU; higher = larger share of this subpopulation than in DMSO controls
# Settings: 10 µM; 24 h; SM minimal medium; subpopulation (auxotrophy): HU
# Experimental: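 Fluorescent four-plasmid SeMeCo (self-establishing metabolically cooperating S. cerevisiae BY4741 community; plasmids pH-mRuby2, pL-mWasabi, pU-eCFP, pM-TagRFP657) was grown 24 h in minimal SM medium with each Selleck FDA-approved drug at 10 µM in 384-well plates. Cells were fixed and imaged by high-content confocal microscopy. For each auxotrophic subpopulation (and the prototroph), a z-score gives the deviation from the DMSO vehicle-control population median.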
row,Structure (SMILES),z-score of subpopulation abundance
1,C[C@H]1O[C@@H](O[C@H]2[C@@H](O)C[C@H](O[C@H]3[C@@H](O)C[C@H](O[C@H]4CC[C@@]5(C)[C@H](CC[C@@H]6[C@@H]5C[C@@H](O)[C@]5(C)[C@@H](C7=CC(=O)OC7)CC[C@]65O)C4)O[C@@H]3C)O[C@@H]2C)C[C@H](O)[C@@H]1O [Digoxin],0.8
2,Nc1ccc(/N=N/c2ccccc2)c(N)n1 [Phenazopyridine HCl],-2.46
3,O=C(O[C@@H]1C[C@@H]2C[C@H]3C[C@H](C1)N2CC3=O)c1c[nH]c2ccccc12 [Dolasetron Mesylate],0.7
4,Cc1onc(-c2ccccc2)c1-c1ccc(S(N)(=O)=O)cc1 [Valdecoxib],-0.23
5,Clc1ccc(CCC(Cn2ccnc2)Sc2c(Cl)cccc2Cl)cc1 (stereo not given) [Butoconazole],7.63
6,OC(CCCN1CCCCC1)(c1ccccc1)c1ccccc1 [Diphenidol HCl],0.48
7,Fc1ccc([C@@H]2CCNC[C@H]2COc2ccc3c(c2)OCO3)cc1 [Paroxetine HCl],-1.01
8,C[C@@H](O)[C@H]1C(=O)N2C(C(=O)OCOC(=O)C(C)(C)C)=C(SC3CN(C4=NCCS4)C3)[C@H](C)[C@H]12 [Tebipenem Pivoxil],-0.03
9,NC(=O)C(c1ccccc1)(c1ccccc1)[C@@H]1CCN(CCc2ccc3c(c2)CCO3)C1 [Darifenacin HBr],-0.14
10,C#C[C@]1(O)CC[C@H]2[C@@H]3CCC4=CCCC[C@@H]4[C@H]3C(=C)C[C@@]21CC [Desogestrel],-0.11
11,C=C1CCC2C(C)(CO)C(O)CCC2(C)C1CC=C1C=COC1=O (stereo not given) [Dehydroandrographolide],0.11
12,COC(=O)Nc1nc2cc(C(=O)c3ccc(F)cc3)ccc2[nH]1 [Flubendazole],0.34
13,"CC[C@H](Nc1ncnc2[nH]cnc12)c1nc2cccc(F)c2c(=O)n1-c1ccccc1 [Idelalisib (CAL-101, GS-1101)]",0.68
14,CNCC[C@H](Oc1cccc2ccccc12)c1cccs1 [Duloxetine HCl],-1.13
15,OC[C@H]1O[C@H](OCC2O[C@@H](O)[C@H](O)[C@@H](O)[C@@H]2O)[C@H](O)[C@@H](O)[C@H]1O (stereo not given in full) [Melibiose],0.74
16,OCCN(CCO)c1nc(N2CCCCC2)c2nc(N(CCO)CCO)nc(N3CCCCC3)c2n1 [Dipyridamole],-7.22
17,COc1ccc(CC2c3cc(OC)c(OC)cc3CC[N+]2(C)CCC(=O)OCCCCCOC(=O)CC[N+]2(C)CCc3cc(OC)c(OC)cc3C2Cc2ccc(OC)c(OC)c2)cc1OC (stereo not given) [Atracurium Besylate],0.23
18,CC[C@H](C)[C@H](N)C1=N[C@H](C(=O)N[C@@H](CC(C)C)C(=O)N[C@H](CCC(=O)O)C(=O)N[C@H](C(=O)N[C@H]2CCCCNC(=O)[C@H](CC(N)=O)NC(=O)[C@@H](CC(=O)O)NC(=O)[C@H](Cc3cnc[nH]3)NC(=O)[C@@H](Cc3ccccc3)NC(=O)[C@H]([C@@H](C)CC)NC(=O)[C@@H](CCCN)NC2=O)[C@@H](C)CC)CS1 [Bacitracin],2.07
19,NC(=O)OCC(COC(N)=O)c1ccccc1 [Felbamate],-0.73
20,CO/N=C(\C(=O)N[C@@H]1C(=O)N2C(C(=O)[O-])=C(C[n+]3cccc4c3CCC4)CS[C@H]12)c1csc(N)n1 [Cefpirome sulfate],-0.75

row,Structure (SMILES),z-score of subpopulation abundance
1,CS(=O)(=O)c1ccc(C2=C(c3ccccc3)C(=O)OC2)cc1 [Rofecoxib],0.01
2,COc1ccc(C(Cl)=C(c2ccc(OC)cc2)c2ccc(OC)cc2)cc1 [Chlorotrianisene],0.01
3,CCC[C@@H]1C[C@@H](C(=O)N[C@@H]([C@H]2O[C@H](SC)[C@H](O)[C@@H](O)[C@H]2O)[C@H](C)Cl)N(C)C1 [Clindamycin HCl],-0.26
4,CN1CCN2c3ncccc3Cc3ccccc3C2C1 (stereo not given) [Mirtazapine],0.29
5,CCC(C)(C)C(=O)O[C@H]1C[C@@H](C)C=C2C=C[C@H](C)[C@H](CC[C@@H]3C[C@@H](O)CC(=O)O3)[C@H]21 [Simvastatin],1.53
6,C[C@@H]1C/C=C/C=C/C=C/C=C/[C@H](O[C@@H]2O[C@H](C)[C@@H](O)[C@H](N)[C@@H]2O)C[C@@H]2O[C@](O)(C[C@@H](O)C[C@H]3O[C@@H]3/C=C/C(=O)O1)C[C@H](O)[C@H]2C(=O)O [Natamycin],33.6
7,c1ccc2[nH]c(-c3cscn3)nc2c1 [Thiabendazole],-0.69
8,COc1cc(N)c(Cl)cc1C(=O)NC1CCN(CCCOc2ccc(F)cc2)CC1OC (stereo not given) [Cisapride],-0.01
9,CCN1CCN(C(=O)N[C@@H](C(=O)N[C@@H]2C(=O)N3C(C(=O)O)=C(CSc4nnnn4C)CS[C@H]23)c2ccc(O)cc2)C(=O)C1=O [Cefoperazone],-0.48
10,Cc1ccc(Sc2ccccc2N2CCNCC2)c(C)c1 [Vortioxetine],0.9
11,CC[C@H]1OC(=O)C[C@@H](O)[C@H](C)[C@@H](O[C@@H]2O[C@H](C)[C@@H](O[C@H]3C[C@@](C)(O)[C@@H](O)[C@H](C)O3)[C@H](N(C)C)[C@H]2O)[C@@H](CC=O)C[C@@H](C)C(=O)/C=C/C(C)=C/[C@@H]1CO[C@@H]1O[C@H](C)[C@@H](O)[C@@H](OC)[C@H]1OC [Tylosin],0.26
12,C#C[C@]1(O)CC[C@H]2[C@@H]3CCc4cc(OC5CCCC5)ccc4[C@H]3CC[C@@]21C [Quinestrol],0.41
13,O=C(O)c1cn(C2CC2)c2cc(N3CCNCC3)c(F)cc2c1=O [Ciprofloxacin hydrochloride hydrate],0.3
14,CCCCCCCCOc1ccccc1C(=O)Nc1ccc(C(=O)OCC[N+](C)(CC)CC)cc1 [Otilonium Bromide],3.65
15,Nc1c(Br)cc(Br)cc1CN[C@H]1CC[C@H](O)CC1 [Ambroxol HCl],-1.1
16,O=C(N[C@H](CO)[C@H](O)c1ccc([N+](=O)[O-])cc1)C(Cl)Cl [Chloramphenicol],0.66
17,Cc1c(Cl)cccc1Nc1ccccc1C(=O)O [Tolfenamic Acid],-0.34
18,CCN1CCCC1CNC(=O)c1cc(S(N)(=O)=O)ccc1OC (stereo not given) [Sulpiride],-0.14
19,C[C@@H](O)[C@H]1C(=O)N2C(C(=O)O)=C(S[C@@H]3CN[C@H](C(=O)Nc4cccc(C(=O)O)c4)C3)[C@H](C)[C@H]12 [Ertapenem sodium],-0.53
20,CCCc1cc(C(N)=S)ccn1 [Protionamide],-0.73
